In the supplement of paper PMC6555819:

Columns and labels:
Assay in all cases: PBM binding z-score (relative to random genomic background probes); higher = stronger binding; sequences stand for … in GC…GCGATTGACAGCGTAGAATGAAGG
[1] = system: RARb homodimer (NR concentration 270 nM)
Method in brief: (§1)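 Random background probes are the reference for binding z-scores. These scores derive from regression-normalized fluorescence on custom Agilent 4×180K protein-binding microarrays incubated 1 h with ligand-free nuclear receptor dimers. Binding was detected with antibodies against each partner (one per run).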

[2] = system: RARg:RXRa (NR concentration 270 nM, RXRa partner concentration 90 nM)
Method in brief: as §1

[3] = system: RARg homodimer (NR concentration 270 nM)
Method in brief: as §1

[4] = system: RXRa DBDmut IVT, anti-RXR (DBD mutation: RXRa K156A/R161A, NR concentration 90 nM)
Method in brief: as §1

[5] = system: RXRa homodimer (NR concentration 180 nM)
Method in brief: as §1

[6] = system: THRa:RXRa (NR concentration 90 nM, RXRa partner concentration 90 nM)
Method in brief: as §1

[7] = system: THRa homodimer (NR concentration 90 nM)
Method in brief: as §1

[8] = system: VDR homodimer (NR concentration 270 nM)
Method in brief: as §1

| Sequence | PBM binding z-score [1] | PBM binding z-score [2] | PBM binding z-score [3] | PBM binding z-score [4] | PBM binding z-score [5] | PBM binding z-score [6] | PBM binding z-score [7] | PBM binding z-score [8] |
| --- | --- | --- | --- | --- | --- | --- | --- | --- |
| CGTCAAAGTACAAGGTAACGTAACAGAAAGCAGC | 0.287 | 0.552 | 1.1 | 0.923 | 0.455 | 1.37 | 0.356 | -0.157 |
| GTACCAAGGCGAATAGGTCGTTGATGAGTAGGCG | 0.278 | 0.265 | 0.191 | -0.465 | 0.543 | 0.0285 | -0.524 | -0.0798 |
| AGTTAAAGTTCACTAGGTAACGTAAGATTCAGCT | 3.53 | 4.38 | 4.95 | 3.86 | 3.07 | 1.92 | 0.252 | 3.22 |
| TCATATACGTAATACAGGTGAAAGTCGGCATCTA | 0.8 | 0.758 | 0.567 | 1.76 | 1.3 | 0.75 | 0.27 | 0.145 |
| AGAACGAGGGCAATGAGTTGATAGCCCGGGTGGC | 0.793 | 0.874 | 1.57 | 1.84 | 0.855 | 0.913 | -0.362 | 2.96 |
| CGAACGAGGGCATGAGTTGATACCAAATGCCGAT | 1.11 | 1.48 | 1.6 | 2.37 | 0.992 | 1.37 | -0.127 | 1.57 |
| GCTCGGAGTACAAGGTCAGAGCTTTGTCCGTAGA | 2.65 | 2.42 | 2.48 | 1.1 | 2.11 | 2.63 | 1.23 | 0.858 |
